High-throughput results from PubChem BioAssay.
IL1B secr inh – inflammasome signaling inhibition, IL-1 beta readout | THP-1 LPS/ATP IL-1B secretion, AlphaLISA, 16 h; active compounds read low | activity change, % at 57.5 µM | hit rate 4.7% among 360,000 | AID 743279; in the data active means activity change below about -50%; inconclusive means mostly about -30% to -49%
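Secreted IL-1B measured by AlphaLISA bead assay after 16 h compound exposure of THP-1 cells; compounds (final up to 57.5 uM) added 1 h before LPS (250 ng/mL) and ATP (1.25 mM) stimulation; lower signal means less secretion.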
HT1080 IDH1KD tx – toxicity to HT-1080 IDH1 knockdown cells (counter line). Potency, µM (doses to about 46.1 µM), for inactives: at the highest dose activity, negative = toxicity, usual class: cytotoxic. hit rate 2% among 360,000. HT-1080 IDH1 knockdown viability, ATP luminescence, 48 h. AID 686971;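 further: potency means the concentration at half of the fitted maximal effect; 0% = DMSO wells and -100% = cell-free medium wells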
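Cytotoxicity counter-line: IDH1KD HT-1080, 48 h, CellTiter-Glo. Curves classed by r2, magnitude and activity.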
uPA generation – inhibitors of cell surface uPA generation; cell surface uPA generation assay, qHTS; hit rate 0.31% among 330,000; Potency, µM (top dose mostly 38.3 µM), for the others: top-dose activity change, negative = inhibition, actives largely listed as inhibitors; active means well fitted inhibition curve with a large enough effect; inconclusive means small, poorly fitted or top-dose-only effect; inactive means no such curve, though single readings can be large or run the other way; tested in mouse RAW 264.7 cells; further: potency means the concentration at half of the fitted maximal effect; nearly all actives have a fitted effect of over 55% in size
HT1080-NT tox – kills 2HG-producing HT-1080-NT fibrosarcoma cells; HT-1080-NT fibrosarcoma viability, CellTiter-Glo ATP luminescence, 48 h; Potency, µM (series often up to 46.1 µM), for inactives: at the highest dose activity, negative = less viability, hits mostly cytotoxic; hit rate 1.6% among 360,000; AID 686970;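 further: NT is the 2HG producing partner of a matched IDH1 knockdown line; potency means the concentration at half of the fitted maximal effect; 0% = DMSO-treated cells and -100% = media-only wells without cells; nearly all actives have a fitted effect of over 55% in size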
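Compounds were tested in concentration-response format on HT-1080-NT cells for 48 hours at 37 degrees C. Cell viability came from CellTiter-Glo luminescence; curves were classified by r2, response magnitude and activity.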
TDP1 cell CPT – growth inhibition of DT40 Tdp1-/-;hTDP1 cells with camptothecin (screen for TDP1 inhibitors). chicken DT40 Tdp1-/-;hTDP1 cells + 20 nM CPT, ATP luminescence, 48 h. Potency, µM (highest dose often 46.2 µM), inactives show at the highest dose activity change, negative = growth inhibition, most hits filed as inhibitors. hit rate 12% among 420,000; further: potency means the concentration at half of the fitted maximal effect; nearly all actives have a fitted effect of over 55% in size
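Cell growth measured by CellTiter-Glo luminescence after a minimum 48 h, 37 C compound exposure with 20 nM CPT in Tdp1-knockout DT40 cells stably expressing hTDP1, seeded 400/well; qHTS titration format.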
TDP1 cell noCPT – qHTS for Inhibitors of human tyrosyl-DNA phosphodiesterase 1 (TDP1): qHTS in cells in absence of CPT; DT40 Tdp1-/- hTDP1 cells, no CPT, ATP luminescence, 48 h; Potency, µM (highest dose often 46.2 µM), for the others: at the top dose activity change, negative = growth inhibition, most hits filed as inhibitors; hit rate 15% among 420,000; further: potency means the concentration at half of the fitted maximal effect; nearly all actives have a fitted effect of over 55% in size
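No-CPT arm: Tdp1-/-;hTDP1 DT40 cells (400/well) plus compounds, incubated ≥48 hr at 37 °C. Readout CellTiter-Glo luminescence.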
* marks the source's active call; other numbers are inactive results; ? = inconclusive; / = not tested or not shown; ! = a repeat was not active; [ ] = dose if it differs, or a comment. A selection: hits, their analogues and other compounds. The true share with any hit is near 19%. Unless noted, the call rests on the fitted dose curve; in most records, active means well fitted curve in the direction sought with a large enough effect; inconclusive means small, poorly fitted or top-dose-only effect, or another doubt; inactive means no such curve, though single readings can be large; an effect the other way counts as inactive or inconclusive. Unless noted, on the % scale 0 is the no-effect control and ±100 the full control effect.

SMILES | IL1B secr inh | HT1080 IDH1KD tx | uPA generation | HT1080-NT tox | TDP1 cell CPT | TDP1 cell noCPT
CC(C)C(=O)COc1c2occc2cc2ccc(=O)oc12 | -1.2 | 5.7% | -1.4% | 9.4% | 6.3% | -19.1%
O=C(NC(=C(Cl)Cl)S(=O)(=O)c1ccc(Cl)cc1)c1ccccc1 | -92.9* | ? | 8.91µM* | ? | 6.51µM* | 9.2µM*
COc1ccc(N2CCN(C(=O)CSc3nnc4c(C)cc5ccc(C)c(C)c5n34)CC2)cc1 | -65.9* | -0.5% | -4.0% | 6.1% | -16.6% | -24.0%
C=CCc1cc(Cl)ccc1OCCN(C)C | -10.7 | -3.2% | / | 2.5% | -8.7% | -1.5%
O=C(NCc1ccc(F)cc1)c1cc(C2CCCN(C(=O)C3CCCCC3)C2)on1 (stereo not drawn) | -15.7 | 4.8% | / | 13.7% | 25.9µM* | ?
O=[N+]([O-])c1nn(-c2ccc3c(c2)OCCO3)n(O)c1=NC1CCCCCC1 | -8.7 | ? | / | -1.1% | ? | -25.9%
O=[N+]([O-])c1nn(-c2ccc3c(c2)OCCO3)n(O)c1=NCCCO | 8.2 | 1.5% | -7.1% | -7.2% | 14.6µM* | 20.6µM*
Cc1ccc(Cn2ccc(NC(=O)c3nn(C)cc3[N+](=O)[O-])n2)cc1 | -100.6* | ? | -12.9% | ? | 23.0% | -23.0%
CCCNC(=O)c1ccc(N2CCC3(CC2)CC(c2ccccc2)=NO3)c(NC(=O)c2ccc(Br)cc2)c1 | -6.5 | 1.4% | -3.8% | -2.2% | ? | -15.9%
Cc1ccc2ccccc2c1NC(=O)c1ccco1 | 12.9 | 12.8% | -20.0% | 1.4% | ? | 2.0%
CCOC(=O)c1sc(NC(=O)CN2C(=O)NC3(CC(C)CC(C)(C)C3)C2=O)c(C(=O)OCC)c1C (stereo not drawn) | ? | 6.1% | -1.0% | 9.8% | 9.2µM* | 10.3µM*
COC(=O)c1ccc(-n2c(/C=C/c3cc(OC)c(OC)c(OC)c3)nc3cc(Cl)ccc3c2=O)cc1 | / | / | / | / | 18.4µM* | 14.6µM*
COc1ccc(NC(=O)CN2CCN(S(=O)(=O)c3ccc(Cl)cc3)CC2)cc1Cl | -12.6 | -9.5% | -10.8% | -0.1% | -28.0% | ?
Cc1ccc(C(=O)NC(=C(Cl)Cl)S(=O)(=O)c2ccc(C)cc2)cc1 | -103.9* | ? | -7.5% | ? | ? | ?
COc1ccc(OC)c(S(=O)(=O)N2CCC(n3c(C)nc4cccnc43)CC2)c1 | / | / | / | / | ? | -11.9%
CN1C(=S)N(c2cccnc2)C(=O)/C1=C\c1ccc(N(C)C)cc1 | -1.0 | ? | 5.0% | ? | ? | ?
O=C(c1ccc(-c2ccccc2)cc1)C1CCCN(C(=O)c2ccncc2)C1 (stereo not drawn) | -14.1 | -28.8% | -6.9% | -19.2% | 3.66µM* | ?
Cc1nnc(-c2cccc(Br)c2)c2cn(-c3cccc(Br)c3)nc12 | 0.0 | -27.6% | -5.9% | -10.9% | ? | 16.4µM*
Cc1ccc(CN2CCOc3ccc(CN4CCN(CCO)CC4)cc3C2)s1 | / | / | / | / | 10.4% | -14.5%
CC(=O)N1CCCc2cc(S(=O)(=O)N3CCC(C(=O)N(Cc4ccccc4)C(C)C)CC3)ccc21 | / | / | / | / | 23.1µM* | ?
CC(C)(C)c1ccc(S(=O)(=O)N2CCC(c3ccncc3)CC2)cc1 | / | / | / | / | 13µM* | 8.2µM*
COc1ccccc1-c1cc(C(=O)NN)[nH]n1 | 14.1 | 13µM* | -2.7% | 20.6µM* | ? | ?
COc1ccc(CNC(=O)CN2N=C(c3ccc(Cl)cc3)CCC2=O)cc1 | / | / | / | / | ? | -35.4%
COc1ccc(S(=O)(=O)N2CCC(N3CCN(Cc4ccccc4)C(=O)C3=O)CC2)cc1 | / | / | / | / | -20.3% | -4.4%
CC(C)C[C@H]1COc2cc(Br)ccc2S(=O)(=O)N1 | 24.8 | 3.3% | / | -1.0% | -16.4% | ?
SMILES | IL1B secr inh | HT1080 IDH1KD tx | uPA generation | HT1080-NT tox | TDP1 cell CPT | TDP1 cell noCPT
O=C(C[C@H]1C[C@@H]2c3cc(NC(=O)c4cccnc4)ccc3O[C@@H]2[C@H](CO)O1)NCc1ccncc1 | 7.0 | 5.6% | / | 10.1% | 1.9% | -16.2%
CN1c2ccccc2C(O)=C(C(=O)Nc2ccccc2)S1(=O)=O | 12.7 | 0.0% | 3.7% | -2.8% | ? | ?
O=[N+]([O-])c1nn(-c2ccc3c(c2)OCCO3)n(O)c1=NC1CCCC1 | ? | -0.9% | -5.6% | -0.9% | 18.4µM* | ?
O=C(Cn1c(=O)n(-c2cccc(Cl)c2)c(=O)c2sc3ccccc3c21)NC1CCCCC1 | / | / | / | / | 23.1µM* | ?
COc1ccc(-c2noc(-c3ccc(N4CCN(C)CC4)c([N+](=O)[O-])c3)n2)cc1OC | / | / | / | / | 5.17µM* | 3.26µM*
CCOc1ccc(S(=O)(=O)n2cc(-c3ccc(F)cc3)c(N)n2)cc1 | -15.0 | ? | / | 1.0% | 3.5% | -20.6%
COc1cc2c(cc1OC)C(CCc1ccccc1)=NCC2 | -17.7 | -8.6% | -4.2% | -1.1% | ? | 16.4µM*
COC(=O)c1sccc1NC(=O)CC1C(=O)NCCN1C(=O)Nc1cc(Cl)ccc1OC (stereo not drawn) | -26.5 | -11.9% | -3.4% | -21.4% | -21.7% | ?
COc1ccccc1NC(=O)C(=O)c1cn(CC(=O)N2CCOCC2)c2ccccc12 | -12.5 | 1.7% | -19.4% | -7.2% | ? | 20.6µM*
Cc1nc2c(C)c(C)c(C)c(C)c2nc1C | / | 3.9% | 6.2% | 9.5% | 6.7% | -5.2%
CCCC(=O)Oc1c(Sc2ccc(Cl)cc2)c(C)nn1-c1ccccc1 | / | / | / | / | 20.6µM* | 20.6µM*
O=C(CCc1nc2cccnc2n1Cc1cccs1)Nc1cccc(Cl)c1 | / | / | / | / | 16.4µM* | ?
COc1cccc(Nc2nc(-c3ccccc3)nc3ccccc23)c1 | -73.0* | ? | 3.5% | ? | 23.1µM* | ?
OC(c1ccc(F)cc1)c1ncc(-c2cccc3ccccc23)[nH]1 (stereo not drawn) | -2.8 | -5.3% | / | -24.5% | ? | ?
CC(=O)Nc1ccc(S(=O)(=O)N2CCN(CC3CC4C=CC3C4)CC2)cc1 (stereo not drawn) | 0.4 | -13.9% | 4.0% | -3.5% | ? | ?
Cc1ccc(CNc2ccc3cc(S(=O)(=O)N4CCCCC4)ccc3n2)cc1 | / | / | / | / | 10.3µM* | 10.3µM*
